Results: the OligoGym collection

Target: MAGEA2B
Assay: pooled miR-30 sensor sort-seq; sequence = guide strand
Settings: shRNA

Compared with TCTTCCTACTGATTGCTGCTTG, ATTTCTGAGGACACTCTCCAGC is lower in sensor-assay potency score (higher = more potent): -0.703 for the first, -1.24 for the second.

First: AAAATGAACCAACTCAACCATC
Second: AAATGTGAGGTTCTCCACCGAT
The sensor-assay potency score (higher = more potent) of the first is lower: -1.2 for the first, -0.397 for the second.

Compared with TCCAGGTCGGGAAACATTCTTG, TAGTGTATGGTGCAGGACTTTC is higher in sensor-assay potency score (higher = more potent): -1.23 for the first, -1.11 for the second.

Going from ACCAACTCAACCATCTTCCTAC to TTGATGGTAGTCGAGAAGCTGG, the sensor-assay potency score (higher = more potent) rises from -1.03 to -0.963.

Work on TCTGAGGACACTCTCCAGCATT yielded a sensor-assay potency score (higher = more potent) of -1.1.

Target: MAGEA8
Assay: as above
Settings: shRNA

First: TGTGGGAATCTGCACATCCATA
Second: TTCTTTATGTCTTTATCTCATG
The sensor-assay potency score (higher = more potent) of the first is lower: -1.63 for the first, -1.14 for the second.

First: TAGAGGAGGAGGATGCAGCCTT
Second: TTTCTCATCAAGTGCTTCCCGG
The sensor-assay potency score (higher = more potent) of the first is higher: -0.332 for the first, -0.5 for the second.

Going from ATCAATGCCAAAGATCACCTGC to TTTATGTCTTTATCTCATGTAT, the sensor-assay potency score (higher = more potent) falls from 0.274 to -0.397.

First: TAGCGCACAGGATCACTGCCGG
Second: TAATCCTCTGCTCTTGTAGTGT
The sensor-assay potency score (higher = more potent) of the first is lower: -0.803 for the first, -0.188 for the second.

Going from TTCCTCAGCCTTGTAGCGCTGA to TTCTCATCAAGTGCTTCCCGGA, the sensor-assay potency score (higher = more potent) falls from 0.23 to -0.615.

TTTGATGACACTCTCAAGCATT showed a sensor-assay potency score (higher = more potent) of -0.926.

Target: MAGED2
Assay: as above
Settings: shRNA

Going from TTGATGGGAATCTTCGTCTGGT to TTTCTTGGCTTTGACCTTGGGC, the sensor-assay potency score (higher = more potent) rises from -0.0413 to 0.00108.

First: TTTTGAGACCTTCACATCCTCT
Second: AACAGAGTCTGCATCATCGAGC
The sensor-assay potency score (higher = more potent) of the first is lower: -1.1 for the first, -0.281 for the second.

Going from TTTAGCTTCTGCTCCCGCCTGG to TTCTTTTGTACCTTGCAGGCAA, the sensor-assay potency score (higher = more potent) rises from -0.0182 to 0.18.

Going from TCGAGCTCTAATCTCGGCCCTA to TTCTTTGATGATGTCCTTCAGC, the sensor-assay potency score (higher = more potent) falls from -0.609 to -0.636.

Compared with TTTGATGATGTCCTTCAGCATG, TTGTATTGACCTTTGTATCAGC is higher in sensor-assay potency score (higher = more potent): -1.48 for the first, -0.669 for the second.

Work on TTGGGTGAGTCCTTAGTCGTTC yielded a sensor-assay potency score (higher = more potent) of -0.156.

Target: MAGOHB
Assay: as above
Settings: shRNA

First: TTTCTGATCATCACATCATTTT
Second: TTTTCTGATCATCACATCATTT
The sensor-assay potency score (higher = more potent) of the first is lower: -1.65 for the first, -1.33 for the second.

Compared with TCTTCTTTTGTAATTTCACTGT, TTCCATTACACTCTTGTGCACA is lower in sensor-assay potency score (higher = more potent): -0.146 for the first, -0.478 for the second.

Compared with TTCTTCCATTACACTCTTGTGC, AAACTAAACATTTCAAGTCTTG is higher in sensor-assay potency score (higher = more potent): -0.965 for the first, -0.697 for the second.

Compared with TACAATTTCAAGCTCCTGTCGG, AATTACAATTTCAAGCTCCTGT is higher in sensor-assay potency score (higher = more potent): 0.0556 for the first, 0.142 for the second.

With ATATCTAAGCTTTCCGTCCGGC the sensor-assay potency score (higher = more potent) was -0.264.
